Results filed as inconclusive are left out. Activity calls are given as the source filed them. Rule for the calls, unless noted: active = hit-call score of the fitted dose curve at least 0.9, where 1 is the maximum; inactive = score below 0.9.

The values that follow come from PubChem BioAssay (EPA / NIEHS).

Test [1] concerns the target Myc proto-oncogene protein (Homo sapiens) (UniProt P01106). Description: ATG_Myc_CIS: Attagene CIS-FACTORIAL HepG2 Assay for human Myelocytomatosis (Myc) Proto-Oncogene Transcription Factor (AID 2282990). Conditions: HepG2, Attagene cis-reporter transcription factor activity; actives raise or lower the signal. The procedure, abridged:
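Cells of the HepG2 human liver line bear multiple cis-driven reporter transcription units. Reporter mRNA after 24 h exposure is reverse-transcribed, amplified, labelled and resolved by capillary electrophoresis, with gain- or loss-of-signal fitting relative to DMSO.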

Test [2] can be described thus: ATG_NRF2_ARE_CIS: Attagene CIS-FACTORIAL HepG2 Assay for human Nuclear Factor Erythroid 2 Related Factor 2 (NFR2) response to Antioxidant Response Elements (ARE) (AID 2282992).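 For AC50: reporter mRNA level measured by RT-PCR and capillary electrophoresis fluorescence.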 Conditions: HepG2 Attagene ARE/NRF2 reporter, transcription factor activity; actives raise or lower the signal. The procedure, abridged:
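Transient MRTU transfection of HepG2; 24 h compound exposure; TriZol RNA, RT with oligo(dT), PCR, 6-FAM primer extension, HpaI cut, CE. Bidirectional fit vs DMSO.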

Test [3] in a line: ATG_Oct_MLP_CIS: Attagene CIS-FACTORIAL HepG2 Assay for human Octamer-Binding Transcription Factor (Oct) (AID 2282993). Conditions: HepG2 Attagene cis-factorial Oct reporter, mRNA; actives raise or lower the signal. The procedure, abridged: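 Transfected HepG2 cells, 24 h treatment. Reporter mRNA quantified by RT-PCR–capillary electrophoresis; bidirectional fitting against DMSO.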

Test [4] addresses Cellular tumor antigen p53 (Homo sapiens) (UniProt P04637). Description: ATG_p53_CIS: Attagene CIS-FACTORIAL HepG2 Assay for human p53 Transcription Factor (AID 2282994). The settings on record: HepG2 p53 cis-element reporter, Attagene mRNA; actives raise or lower the signal. Summed up:
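HepG2, transient MRTU transfection (cis promoter elements, endogenous TFs); 24 h dosing; RNA isolation, RT-PCR, 6-FAM primer extension, HpaI digest, CE fluorescence; bidirectional fit vs DMSO.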

For test [5], the target named is human Peroxisome Proliferator-activated Receptor delta (PPARd), PPARD (gene 5467) (UniProt Q03181). The experiment in a line: ATG_PPARd_TRANS: Attagene TRANS-FACTORIAL HepG2 Assay for human Peroxisome Proliferator-activated Receptor delta (PPARd) (AID 2283002; active = hit-call score of the fitted dose curve at least 0.9, where 1 is the maximum). The procedure, abridged:
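Cell-based TRANS reporter: HepG2, transient MRTU transfection, 24 h exposure. Readout = reporter mRNA (RT-PCR/CE, 6-FAM). Gain-of-signal fit vs DMSO control.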

In test [6] the target is Peroxisome proliferator-activated receptor gamma (Homo sapiens) (UniProt P37231). The experiment in a line: ATG_PPARg_TRANS: Attagene TRANS-FACTORIAL HepG2 Assay for human Peroxisome Proliferator-activated Receptor-gamma (PPARg) (AID 2283007; active = hit-call score of the fitted dose curve at least 0.9, where 1 is the maximum). Summed up:
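Chimeric NR-Gal4 transactivation is measured in transiently transfected HepG2 cells by reporter mRNA induction at 24 h. Detection uses RT-PCR with fluorescent labelling and capillary electrophoresis; DMSO defines baseline.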

Test [7] has as its target Nuclear receptor subfamily 1 group I member 2 (Homo sapiens) (UniProt O75469). Description: ATG_PXR_TRANS: Attagene TRANS-FACTORIAL HepG2 Assay for human Pregnane X Receptor (PXR) (AID 2283008; active = hit-call score of the fitted dose curve at least 0.9, where 1 is the maximum). Summed up: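 Read-out is fluorescence of labelled reporter cDNA fragments separated by capillary electrophoresis after RT-PCR and HpaI digestion. Source: HepG2 cells carrying PXR-GAL4/UAS reporter constructs, treated 24 h; activity fitted upward relative to DMSO.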

Test [8] deals with human Retinoic Acid Receptor beta (RARb), RARB (gene 5915) (UniProt P10826). Description: ATG_RARb_TRANS: Attagene TRANS-FACTORIAL HepG2 Assay for human Retinoic Acid Receptor beta (AID 2283004; active = hit-call score of the fitted dose curve at least 0.9, where 1 is the maximum). The procedure, abridged: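 Induction of reporter mRNA from a chimeric RARb-Gal4 construct was measured by RT-PCR, FAM labelling, HpaI digestion and capillary electrophoresis. Measurements followed 24 h compound treatment of transiently transfected human HepG2 liver cells, with DMSO as baseline.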
Sequence of human Retinoic Acid Receptor beta (RARb), RARB (gene 5915) (P10826 whole entry, looked up, the tested form may be a part): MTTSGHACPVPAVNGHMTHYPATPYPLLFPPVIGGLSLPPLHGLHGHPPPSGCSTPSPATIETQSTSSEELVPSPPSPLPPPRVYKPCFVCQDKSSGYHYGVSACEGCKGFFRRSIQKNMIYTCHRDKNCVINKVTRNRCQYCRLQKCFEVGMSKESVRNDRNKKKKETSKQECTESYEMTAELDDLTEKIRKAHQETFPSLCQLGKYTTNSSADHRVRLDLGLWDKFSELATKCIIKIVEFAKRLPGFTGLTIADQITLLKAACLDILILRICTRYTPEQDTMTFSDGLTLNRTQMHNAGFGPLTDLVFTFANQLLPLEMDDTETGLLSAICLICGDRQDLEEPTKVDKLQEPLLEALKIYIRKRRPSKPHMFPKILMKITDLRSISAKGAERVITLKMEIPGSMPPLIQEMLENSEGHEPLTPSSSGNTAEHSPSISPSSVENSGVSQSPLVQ

Test [9] addresses human RAR-related Orphan Receptor beta (RORb), RORB (gene 6096) (UniProt Q92753). The experiment in a line: ATG_RORb_TRANS: Attagene TRANS-FACTORIAL HepG2 Assay for human RAR-related Orphan Receptor beta (RORb) (AID 2283010; active = hit-call score of the fitted dose curve at least 0.9, where 1 is the maximum). Summed up:
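HepG2 cells transiently transfected with GAL4-UAS reporter units expressing chimeric NR-Gal4 protein; reporter mRNA measured 24 h after dosing by RT-PCR, 6-FAM labelling and capillary electrophoresis. Gain-of-signal fitted relative to DMSO baseline.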

The target in test [10] is human RAR-related Orphan Receptor gamma (RORg), RORC (gene 6097) (UniProt P51449). Description: ATG_RORg_TRANS: Attagene TRANS-FACTORIAL HepG2 Assay for human RAR-related Orphan Receptor gamma (RORg) (AID 2283011; active = hit-call score of the fitted dose curve at least 0.9, where 1 is the maximum). The procedure, abridged: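 Reporter transcripts from a transfected RORg-GAL4 chimera in HepG2 cells were quantified 24 h after dosing by RT-PCR, 6-FAM labelling, HpaI digestion and capillary electrophoresis; increases over DMSO baseline were fitted.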
Sequence of human RAR-related Orphan Receptor gamma (RORg), RORC (gene 6097) (P51449 whole entry, looked up, the tested form may be a part): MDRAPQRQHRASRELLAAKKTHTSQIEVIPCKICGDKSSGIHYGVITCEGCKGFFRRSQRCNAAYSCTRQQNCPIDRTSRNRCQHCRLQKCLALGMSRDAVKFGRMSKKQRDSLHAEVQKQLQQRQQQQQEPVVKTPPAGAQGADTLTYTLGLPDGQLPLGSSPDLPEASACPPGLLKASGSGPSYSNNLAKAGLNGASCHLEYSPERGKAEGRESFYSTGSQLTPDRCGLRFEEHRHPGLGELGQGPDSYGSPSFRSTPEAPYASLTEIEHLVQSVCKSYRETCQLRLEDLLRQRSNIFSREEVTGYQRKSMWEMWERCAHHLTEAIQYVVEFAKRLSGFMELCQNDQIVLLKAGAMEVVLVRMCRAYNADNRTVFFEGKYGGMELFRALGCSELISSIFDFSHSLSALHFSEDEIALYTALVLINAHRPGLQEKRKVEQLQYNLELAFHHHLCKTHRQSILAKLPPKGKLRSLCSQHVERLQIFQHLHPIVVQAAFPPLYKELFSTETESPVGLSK

In test [11] the target is Retinoic acid receptor alpha (Homo sapiens) (UniProt P10276). Description: ATG_RARa_TRANS: Attagene TRANS-FACTORIAL HepG2 Assay for human Retinoic Acid Receptor alpha (RARa) (AID 2283005; active = hit-call score of the fitted dose curve at least 0.9, where 1 is the maximum). Summed up:
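Reporter transcripts, measured by RT-PCR with fluorescent labeling and capillary electrophoresis after 24 h dosing, reflect activity of an exogenous human RARa–GAL4 fusion in transiently transfected HepG2. Fitted for increase relative to DMSO.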

Test [12] addresses human Peroxisome Proliferator-activated Receptor alpha (PPARa), PPARA (gene 5465) (UniProt Q07869). Description: ATG_PPARa_TRANS: Attagene TRANS-FACTORIAL HepG2 Assay for human Peroxisome Proliferator-activated Receptor alpha (PPARa) (AID 2283001; active = hit-call score of the fitted dose curve at least 0.9, where 1 is the maximum). Summed up: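 Read-out is fluorescence of reporter cDNA fragments resolved by capillary electrophoresis after RT-PCR. Human HepG2 liver cells carried transfected PPARa-Gal4 chimera and GAL4-UAS reporter units, treated 24 h; activity scored as increase over DMSO.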

Test [13] concerns the target human Retinoic Acid Receptor gamma (RARg), RARG (gene 5916) (UniProt P13631). The experiment in a line: ATG_RARg_TRANS: Attagene TRANS-FACTORIAL HepG2 Assay for human Retinoic Acid Receptor gamma (RARg) (AID 2283009; active = hit-call score of the fitted dose curve at least 0.9, where 1 is the maximum). The procedure, abridged: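 HepG2 transiently transfected with GAL4-UAS reporter units and chimeric NR-Gal4 constructs; 24 h compound exposure. Reporter mRNA quantified by RT-PCR, FAM labeling, HpaI digestion and capillary electrophoresis; gain-of-signal versus DMSO.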

Sequence of Nuclear receptor subfamily 1 group I member 2 (Homo sapiens) (O75469 whole entry, looked up, the tested form may be a part): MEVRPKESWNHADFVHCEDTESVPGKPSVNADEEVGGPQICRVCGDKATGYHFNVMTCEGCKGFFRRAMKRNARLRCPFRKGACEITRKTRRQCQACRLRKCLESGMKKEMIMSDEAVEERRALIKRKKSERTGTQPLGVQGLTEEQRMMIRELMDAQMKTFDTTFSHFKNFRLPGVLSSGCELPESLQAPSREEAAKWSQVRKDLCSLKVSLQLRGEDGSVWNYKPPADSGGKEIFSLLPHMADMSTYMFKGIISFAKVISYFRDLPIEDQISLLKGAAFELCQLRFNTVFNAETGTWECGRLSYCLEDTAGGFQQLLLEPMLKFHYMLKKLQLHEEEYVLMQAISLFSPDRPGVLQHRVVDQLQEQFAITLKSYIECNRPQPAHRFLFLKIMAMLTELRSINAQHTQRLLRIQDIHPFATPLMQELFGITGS
Sequence of Peroxisome proliferator-activated receptor gamma (Homo sapiens) (P37231 whole entry, looked up, the tested form may be a part): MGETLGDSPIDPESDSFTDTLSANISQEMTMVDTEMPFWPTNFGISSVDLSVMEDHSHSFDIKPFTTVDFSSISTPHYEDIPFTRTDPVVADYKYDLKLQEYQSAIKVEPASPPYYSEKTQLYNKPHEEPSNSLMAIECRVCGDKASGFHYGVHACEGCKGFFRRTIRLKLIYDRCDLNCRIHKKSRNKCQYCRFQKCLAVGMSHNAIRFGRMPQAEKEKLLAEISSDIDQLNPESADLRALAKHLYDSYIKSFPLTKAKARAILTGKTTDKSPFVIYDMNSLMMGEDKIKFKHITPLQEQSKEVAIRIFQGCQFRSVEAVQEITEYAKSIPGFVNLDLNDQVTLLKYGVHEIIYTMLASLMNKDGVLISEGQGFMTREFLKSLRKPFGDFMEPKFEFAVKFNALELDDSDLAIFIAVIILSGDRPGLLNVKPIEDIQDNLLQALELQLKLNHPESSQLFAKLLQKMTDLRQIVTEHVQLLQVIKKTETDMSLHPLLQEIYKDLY
Sequence of Retinoic acid receptor alpha (Homo sapiens) (P10276 whole entry, looked up, the tested form may be a part): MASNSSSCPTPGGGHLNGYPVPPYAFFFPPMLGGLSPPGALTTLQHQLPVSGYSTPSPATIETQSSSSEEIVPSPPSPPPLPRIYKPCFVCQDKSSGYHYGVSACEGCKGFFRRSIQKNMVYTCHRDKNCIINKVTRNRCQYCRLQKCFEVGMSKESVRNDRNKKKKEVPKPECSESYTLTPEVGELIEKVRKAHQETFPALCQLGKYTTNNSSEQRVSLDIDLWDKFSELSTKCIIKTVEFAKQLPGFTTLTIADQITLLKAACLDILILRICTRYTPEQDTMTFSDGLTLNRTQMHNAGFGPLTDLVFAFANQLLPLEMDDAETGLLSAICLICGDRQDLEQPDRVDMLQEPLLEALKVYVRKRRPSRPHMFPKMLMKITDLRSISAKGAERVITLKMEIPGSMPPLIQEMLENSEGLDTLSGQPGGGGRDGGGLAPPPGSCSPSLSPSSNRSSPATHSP
Sequence of Myc proto-oncogene protein (Homo sapiens) (P01106 whole entry, looked up): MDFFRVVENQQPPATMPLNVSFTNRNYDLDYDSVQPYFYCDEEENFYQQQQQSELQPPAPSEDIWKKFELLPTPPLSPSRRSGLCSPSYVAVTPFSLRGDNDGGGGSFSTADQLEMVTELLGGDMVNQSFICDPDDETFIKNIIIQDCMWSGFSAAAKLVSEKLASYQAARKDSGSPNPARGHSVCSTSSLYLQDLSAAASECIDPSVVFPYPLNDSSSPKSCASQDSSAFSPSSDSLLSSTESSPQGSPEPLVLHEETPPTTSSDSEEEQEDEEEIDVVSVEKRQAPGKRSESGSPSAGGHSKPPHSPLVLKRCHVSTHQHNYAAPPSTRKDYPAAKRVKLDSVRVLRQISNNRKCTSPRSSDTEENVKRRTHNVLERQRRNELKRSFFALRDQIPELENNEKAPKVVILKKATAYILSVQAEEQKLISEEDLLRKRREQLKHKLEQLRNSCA
Sequence of Cellular tumor antigen p53 (Homo sapiens) (P04637 whole entry, looked up): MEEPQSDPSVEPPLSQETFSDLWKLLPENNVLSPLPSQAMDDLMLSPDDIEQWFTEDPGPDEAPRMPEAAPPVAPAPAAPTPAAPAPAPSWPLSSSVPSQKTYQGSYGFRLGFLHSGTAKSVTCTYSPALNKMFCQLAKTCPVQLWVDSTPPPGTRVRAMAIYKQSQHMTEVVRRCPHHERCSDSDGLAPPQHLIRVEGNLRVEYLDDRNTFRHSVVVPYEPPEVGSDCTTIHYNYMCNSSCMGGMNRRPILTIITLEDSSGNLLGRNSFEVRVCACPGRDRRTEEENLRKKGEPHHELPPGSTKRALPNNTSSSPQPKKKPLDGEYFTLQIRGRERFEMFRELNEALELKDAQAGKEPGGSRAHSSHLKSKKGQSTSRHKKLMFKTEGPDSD
Sequence of human Peroxisome Proliferator-activated Receptor alpha (PPARa), PPARA (gene 5465) (Q07869 whole entry, looked up, the tested form may be a part): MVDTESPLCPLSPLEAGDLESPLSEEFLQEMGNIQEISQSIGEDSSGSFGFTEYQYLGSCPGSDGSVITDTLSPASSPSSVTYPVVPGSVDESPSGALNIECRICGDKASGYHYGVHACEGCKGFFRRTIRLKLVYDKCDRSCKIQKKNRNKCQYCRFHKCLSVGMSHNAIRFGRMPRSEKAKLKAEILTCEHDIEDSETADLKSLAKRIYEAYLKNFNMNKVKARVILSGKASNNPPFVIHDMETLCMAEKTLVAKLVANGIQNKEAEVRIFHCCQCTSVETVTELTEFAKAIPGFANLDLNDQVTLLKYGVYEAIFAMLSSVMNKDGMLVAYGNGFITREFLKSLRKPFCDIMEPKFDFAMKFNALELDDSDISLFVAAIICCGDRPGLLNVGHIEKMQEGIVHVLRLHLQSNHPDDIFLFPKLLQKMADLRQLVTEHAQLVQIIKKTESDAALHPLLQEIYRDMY
Sequence of human RAR-related Orphan Receptor beta (RORb), RORB (gene 6096) (Q92753 whole entry, looked up, the tested form may be a part): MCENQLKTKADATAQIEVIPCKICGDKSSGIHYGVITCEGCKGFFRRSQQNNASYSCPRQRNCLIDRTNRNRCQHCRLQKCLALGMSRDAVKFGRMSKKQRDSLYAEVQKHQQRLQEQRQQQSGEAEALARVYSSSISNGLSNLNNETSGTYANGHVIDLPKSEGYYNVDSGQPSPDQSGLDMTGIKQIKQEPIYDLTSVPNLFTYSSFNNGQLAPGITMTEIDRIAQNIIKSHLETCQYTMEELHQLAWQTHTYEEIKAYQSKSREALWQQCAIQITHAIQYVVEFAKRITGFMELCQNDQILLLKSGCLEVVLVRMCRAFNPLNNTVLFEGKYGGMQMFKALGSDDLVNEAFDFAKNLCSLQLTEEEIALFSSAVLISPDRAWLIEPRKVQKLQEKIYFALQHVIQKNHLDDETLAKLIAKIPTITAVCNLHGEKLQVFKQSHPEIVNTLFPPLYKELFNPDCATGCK
Sequence of human Peroxisome Proliferator-activated Receptor delta (PPARd), PPARD (gene 5467) (Q03181 whole entry, looked up): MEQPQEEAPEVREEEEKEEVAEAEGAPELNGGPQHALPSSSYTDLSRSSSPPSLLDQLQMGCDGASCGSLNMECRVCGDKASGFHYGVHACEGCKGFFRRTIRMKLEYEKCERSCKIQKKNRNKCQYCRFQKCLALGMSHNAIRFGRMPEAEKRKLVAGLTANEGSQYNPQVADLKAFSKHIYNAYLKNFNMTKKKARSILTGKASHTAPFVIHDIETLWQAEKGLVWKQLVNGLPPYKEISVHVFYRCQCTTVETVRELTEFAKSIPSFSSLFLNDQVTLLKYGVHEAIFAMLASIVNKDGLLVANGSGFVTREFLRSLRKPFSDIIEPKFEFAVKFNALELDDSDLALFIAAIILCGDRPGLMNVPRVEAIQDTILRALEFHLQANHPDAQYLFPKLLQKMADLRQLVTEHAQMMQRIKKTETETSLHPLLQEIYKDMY

With `CCCCSCCCC`, the compound was classed as inactive in test [1], in test [2], in [3], in test [4], in test [5] and in test [6]. In addition, in test [7], the call was inactive.
On to `CC(C)OCCO`, for which the call in test [1], in test [2], in test [3], in test [4], in test [8] and in [7] was inactive. Moreover, the compound was called inactive in test [9] and in [10].
For the compound `CCCC[P+](CCCC)(CCCC)CCCC`, the compound was classed as inactive in test [1], in [2], in test [3], in test [4], in [11] and in [7]. In addition, in test [10], the call was inactive.
In the case of `COCCOCCOCCO`, the result in test [1], in test [2], in test [3], in test [4], in [12] and in [9] was inactive. Besides, in test [10], the result was inactive.
Consider `CC(C)Nc1nc(N)nc(Cl)n1`, for which the outcome in test [1], in test [2], in test [3], in [4], in [5] and in [6] was inactive. The compound was classed as inactive in test [7].
Consider `O=C(O)CCCCCCCCCCCC(=O)O`, for which the outcome in test [1], in test [2], in test [3], in [4], in test [12] and in test [6] was inactive. The outcome in test [9] and in test [10] was inactive.
On to `CC(=O)NCCO`, for which the result in test [1], in [2], in test [3], in test [4], in [7] and in test [13] was inactive. Further, in test [9], the call was inactive.
Turning to `CCOC(=O)C1OC1c1ccccc1` (configuration not stated), the outcome in test [1], in test [2], in test [3], in [6], in test [7] and in test [10] was inactive. The concentration at half-maximal activity (AC50) in [4] is 64.4 µM (active).
With `CC/C=C\CCOC(=O)CC`, the compound was classed as inactive in test [1], in test [2], in test [3], in test [4], in [12] and in test [7].
In the case of `CCc1ccc(O)c(OC)c1`, the call in test [1], in test [2], in test [3], in test [4], in test [5] and in test [6] was inactive. Besides, the compound was classed as inactive in [7].
`C=CC(=O)OCCCC`: the compound was classed as inactive in test [1], in test [2], in test [3], in test [4], in [8] and in test [11]. Moreover, the call in [7] and in [13] was inactive.
As to `CC(C)=CCCC(C)CCOC=O` (configuration not stated), the compound was called inactive in test [1], in [2], in test [3], in [4], in [6] and in [7].
`CCCCCC(C)=O`: the call in test [1], in [2], in [3], in test [4], in test [6] and in test [10] was inactive.
Consider `NC1CCCCC1N` (configuration not stated), for which the result in [1], in test [2], in test [3], in test [4], in test [5] and in [11] was inactive. Further, the compound was classed as inactive in [7].
`CCCCC1(COC(=O)CCC(=O)O)C(=O)N(c2ccccc2)N(c2ccccc2)C1=O`: the compound was classed as inactive in [1], in test [2], in test [3], in [4], in test [6] and in test [10]. Moreover, the AC50 in test [7] was 28 µM (active).
Consider `O=C(CC(=O)c1ccccc1)c1ccccc1`, for which the concentration at half-maximal activity (AC50) was 100 µM (active) in test [1]; 3.43 µM (active) in test [2]; 59 µM (active) in test [3]; 3.74 µM (active) in test [6]; 28.2 µM (active) in test [7]. The compound was called inactive in [4], in [5] and in [10].
Take `CCc1ncc(C)[nH]1`: the call in test [1], in test [2], in test [3], in test [4], in [5] and in test [6] was inactive. Further, the call in test [7] was inactive.
On to `OC[C@H]1O[C@@H](Oc2ccc(O)cc2)[C@H](O)[C@@H](O)[C@@H]1O`, for which the outcome in test [1], in test [2], in test [3], in [4] and in test [5] was inactive.
As for `O=c1[nH]c(=O)c2cn[nH]c2[nH]1`, the outcome in [1], in test [2], in test [3], in [4], in [5] and in [11] was inactive. In [6], the call was inactive.
